Laboratory results: PubChem BioAssay AID463218 (Sanford-Burnham Center for Chemical Genomics, 2010)
Screen size: about 4,400 compounds; about 3,700 (84%) were called active.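 How the source made its calls: active means inhibition above about 39% in either of two replicate wells at 20 µM (limit read from the data); inactive means the rest.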 So high a share suggests a set chosen from earlier hits. These entries were drawn from the full list.

Assay: tim23-1 mutant yeast growth inhibitors, confirmation, luminescence, single concentration (AID 463218);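 further: temperature-sensitive tim23-1 mutant grown at 25 °C; 0% = DMSO wells with yeast and 100% = medium wells without yeast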
Details: S. cerevisiae tim23-1 growth, BacTiter-Glo luminescence, 24 h; at 20 µM; active compounds read high

inhibition, active:
Cc1cccc(/C(N)=N/OC(=O)c2ccccc2Cl)c1 75.3%
O=C(Oc1ccc([N+](=O)[O-])cc1)c1ccc2ccccc2n1 70.7%
Cc1cccc(C)c1NC(=O)C(Cl)C(=O)c1ccccc1 (stereo not given) 68.8%
COc1ccc(Nc2nc(N)nc(CSC(=S)N3CCC(C)CC3)n2)cc1 49.7%
S=C(NCCCc1ccccc1)Nc1ccc(Br)cc1 54.3%
O=C(NC(=S)NC1CCCCC1)c1ccc(Cl)cc1 53.2%
COc1ccc(S(=O)(=O)N2CCN(C(C)C(=O)Nc3ccc(C(C)C)cc3)CC2)cc1 (stereo not given) 51.4%
O=C1C=C(c2cccc(Cl)c2O)C[C@@H](c2ccc(F)cc2)C1 51.5%
O=[N+]([O-])c1ccccc1S(=O)(=O)Nc1cccc2cccnc12 59.1%
O=C(/C=C/c1ccc(Cl)c([N+](=O)[O-])c1)c1cccnc1 73.4%
O=C(CSc1cccc2cccnc12)N/N=C/c1cccnc1 62%
CCCCC(CC)CNC(=O)C(=O)C1C(=O)Nc2ccccc21 (stereo not given) 41.6%
COc1ccc(-c2nc3cc(C)ccn3c2NC2CCCCC2)cc1SC1CCCCC1 48.6%
N/C(=N\OC(=O)CC1CCCCC1)c1ccccc1 53.1%
CC(C)NC(=O)/C(C#N)=C\c1ccc(N(C)C)c(Br)c1 62.2%
Cc1ccc(C2CC(=O)NC(SCC(=O)OCc3ccccc3)=C2C#N)o1 (stereo not given) 53.8%
Oc1c(Cl)cc(Cl)c(Cl)c1Cc1c(O)c(Cl)cc(Cl)c1Cl 95.3%
COc1ccc2c(c1)C(NS(=O)(=O)OCC(Cl)(Cl)Cl)CCC2 (stereo not given) 52.8%
COc1ccccc1-c1n[nH]c2c1[C@H](C)CC[C@H]2C(C)C 61.8%
N/C(Cc1ccc([N+](=O)[O-])cc1)=N\OC(=O)COc1ccc2ccccc2c1 72.3%
CC1(C)C2CCC1(C)C(OC(=O)c1ccc(O)cc1)C2 (stereo not given) 58%
CNC(=O)/C(C#N)=C/c1c(F)cccc1Cl 71.8%
COc1cc([N+](=O)[O-])ccc1NC(=O)COC(=O)CCOc1ccc(C)cc1 64.7%
CCN1/C(=C\c2ccc3ccccc3[n+]2CC)Sc2cc(C)ccc21 64.8%
O=c1c2cc(Br)ccc2nc(-c2cccc(Cl)c2)n1O 60.2%
COc1ccc(/C=C(\C#N)C(=O)ONC2=NCCCCC2)cc1 81.6%
CCC1=NN(C(=O)Cc2ccc([N+](=O)[O-])cc2)C(O)(c2ccc(Br)cc2)C1 (stereo not given) 45.7%
N/C(=N\OC(=O)CCc1ccccc1)c1ccc(Cl)cc1 67.7%
O=C(N/N=C/C=C/c1ccco1)c1cccs1 68.9%
CN(C)/N=C/c1cn(-c2ccccc2)nc1-c1cccnc1 43%
O=C(Cc1c(F)cccc1Cl)Nc1ncc([N+](=O)[O-])s1 71.3%
Cc1ccc(S(=O)(=O)NC2CCCCCC2)cc1 37%
CCOc1ccccc1/C=c1\sc2nc(-c3ccco3)nn2c1=O 56.6%
O=C(c1cc(-c2cccc(O)c2)on1)N1CCc2ccccc2C1 48.2%
N/C(Cc1ccc([N+](=O)[O-])cc1)=N\OC(=O)C1CCCCC1 64.3%
COc1ccc(-c2cc(C3CCN(c4ncccc4[N+](=O)[O-])CC3)[nH]n2)cc1 46%
O=C(NCc1ccc2c(c1)OCO2)c1c(O)nc2sccn2c1=O 66.3%
Cc1nn(-c2ccccc2)c(Cl)c1/C=C/C(=O)c1ccc(O)cc1 43.2%
COc1ccc(CNC(=O)/C(C#N)=C/c2cccc(OC)c2OC)cc1 76.6%
O=Cc1cn(-c2ccccc2)nc1-c1ccccn1 57.2%

inhibition, inactive:
O=C(/C=C/Sc1ncn[nH]1)c1ccc(Cl)cc1 20.5%
Cc1cc2ncn(CCCCOc3ccccc3)c2cc1C 27.3%
CC[C@]1(C(=O)OC)[C@H]2C(=O)N(Cc3ccccc3)C(=O)[C@H]2[C@H]2CN=C(SCc3ccc(Cl)cc3)N21 31.4%
O=c1nc2s/c(=C\c3ccco3)c(=O)n2nc1Cc1ccccc1 -20.4%
O=C(N/N=C\c1cc(Br)c(Br)o1)C1COc2ccccc2O1 (stereo not given) 31%
CCCc1c(C(=O)Nc2ccc(F)cc2)cnn1-c1ccccc1 30.4%
CN1C(=O)/C(=N/OC(=O)c2ccccc2Br)c2ccccc21 -64.7%
CCCC(=O)N1CCN(c2nnc(-c3ccc(C)cc3)c3ccccc23)CC1 16%
Cc1ccc(N=Cc2c(O)cc(C)oc2=O)c(C)c1 12.4%
O=C1CC(Sc2ncn[nH]2)C(=O)N1c1ccccc1 (stereo not given) 37.8%
